Screen size: about 48,000 compounds; about 13,000 (27%) showed an effect of 50% or more. The list shows a part of the results.
Tested on: Wolbachia pipientis
Experiment: Anti-Wolbachia Cell-Based Screen
Format: functional
Design: scale not given: in the data most compounds retested in dose-response had high values
Settings: 5 µM

With COc1ccc(CNC(=O)N(Cc2ccc(F)cc2F)C2CC2)cn1 as the molecule, how does the “Percent Effect” value read?
Its value is 13.46%.

Which “Percent Effect” value does the source give for CCOC1CC2(CCN(C(=O)Cc3ccccn3)CC2)C1.O=C(O)C(F)(F)F here?
The value was -13.33%.

For Cc1cccc(N2CC3(CCN(S(=O)(=O)c4ccccc4)C3)CC2=O)c1 (configuration not stated), which “Percent Effect” value is on record?
Its value is -6.441%.

O=C(NCc1cnc2n1CCN(Cc1nccs1)CC2)C1CCC1.O=C(O)C(F)(F)F was tested. Which “Percent Effect” value did it give?
Its value is 95.25%.

For COCc1ncc(CN2CCN(C)C(=O)C2C)cn1 (configuration not stated), which “Percent Effect” value is on record?
Its value is 4.151%.

For CCSCc1nc(O)c2nnn(C3CCN(Cc4ccco4)CC3)c2n1, which “Percent Effect” value is on record?
The value was 93.96%.

COCCN1CCC2(CC1)CC(c1ccccc1)C(=O)N2C (configuration not stated) was tested. Which “Percent Effect” value did it give?
Its value is -11.58%.

How did the “Percent Effect” value turn out when Cc1ccc(CN2CCNC(C(=O)NC3CC3)C2)cc1C (configuration not stated) was run?
Its value is 34.83%.

How did the “Percent Effect” value turn out when Cc1cnn(C2CCCN(C(=O)c3cc(-c4ccco4)[nH]n3)C2)c1 (configuration not stated) was run?
Its value is 10.35%.

CO[C@H]1COCCN(C(=O)c2ccc(F)cc2)C1 was tested. Which “Percent Effect” value did it give?
The value was 0.8542%.

Which “Percent Effect” value does the source give for Cc1ccc(-c2nc(C(=O)NCC3CCOC3)cs2)cc1 (configuration not stated) here?
Its value is 113.2%.

For COc1cccc(N2CCC(CNc3cc(C)nc4ncnn34)C2)c1 (configuration not stated), which “Percent Effect” value is on record?
The value was -5.133%.

For Cc1csc(N2CCN(C(=O)Cc3ccsc3)CC2)n1, which “Percent Effect” value is on record?
Its value is 4.933%.

COc1ccccc1C(=O)Nc1c(C)cnn1CC1CC1 was tested. Which “Percent Effect” value did it give?
Its value is -3.808%.

With COCC1CN(C(=O)c2ccco2)Cc2cn(C)nc21.O=C(O)C(F)(F)F (configuration not stated) as the molecule, how does the “Percent Effect” value read?
The value was -0.009633%.

Which “Percent Effect” value does the source give for Cc1cc(C)n(CC2CCCCN2C(=O)c2sccc2C#N)n1 (configuration not stated) here?
Its value is -7.705%.

COc1ccnc(N(C)Cc2ccco2)n1 was tested. Which “Percent Effect” value did it give?
The value was 6.13%.

Which “Percent Effect” value does the source give for O=C(O)Cc1nc2nccc(-c3ccc(F)cc3)n2n1 here?
The value was 127%.

Which “Percent Effect” value does the source give for CC(=O)N1CCC(N2CCOC[C@H]2c2nc(-c3ccc(Cl)s3)c[nH]2)CC1 here?
The value was -14.52%.

Cc1ccc(NC(=O)NC(C)c2nc[nH]n2)s1 (configuration not stated) was tested. Which “Percent Effect” value did it give?
Its value is 10.15%.

Which “Percent Effect” value does the source give for Cc1ccc(S(C)(=O)=O)cc1C(=O)NS(C)(=O)=O here?
Its value is -9.422%.

How did the “Percent Effect” value turn out when CCc1nc(NS(=O)(=O)c2ccc(F)cc2C)no1 was run?
Its value is -5.54%.

CCN1CCC2(CC1)CC(CC(=O)N(C)C)c1ccc(F)cc12 (configuration not stated) was tested. Which “Percent Effect” value did it give?
Its value is 112.9%.

With Cc1nc(C)c2c(n1)CCN(Cc1ccsc1)CC2 as the molecule, how does the “Percent Effect” value read?
The value was 5.852%.

Which “Percent Effect” value does the source give for Cc1cccc(CN2C[C@@H]3COC[C@]3(CNC(=O)C3CC3)C2)c1.O=C(O)C(F)(F)F here?
Its value is 102.9%.

Cc1nn(C)c(C)c1CN(C)C(=O)c1cccc(CCC(C)(C)O)c1 was tested. Which “Percent Effect” value did it give?
The value was -10.94%.

How did the “Percent Effect” value turn out when Cc1noc([C@@H]2C[C@H]3CN(CC4CCOCC4)C[C@H]3O2)n1.O=C(O)C(F)(F)F was run?
The value was 45.83%.

For CC(C)CN1C(=O)C2(CCN(Cc3ccc(F)cc3)C2)c2ccccc21 (configuration not stated), which “Percent Effect” value is on record?
The value was 132%.

With O=c1[nH]c(-c2ccc(Cl)cc2)nc2c1CCNC2 as the molecule, how does the “Percent Effect” value read?
The value was -17.05%.

With Cc1nn(C)cc1-c1ccnc(N(C)Cc2ccon2)n1 as the molecule, how does the “Percent Effect” value read?
The value was 9.555%.

With COc1ccc(-c2cnc(CN3CCn4c(C)nnc4C3)o2)cc1 as the molecule, how does the “Percent Effect” value read?
Its value is -11.18%.

For CC(C)CC(=O)N1CCc2ccc(S(=O)(=O)N3CCN(C)CC3)cc2C1, which “Percent Effect” value is on record?
The value was 0.4144%.

With CC(C)c1cc(N2CCC[C@H](N)C2)n2nccc2n1 as the molecule, how does the “Percent Effect” value read?
The value was 19.12%.

For CCc1nc(CCNc2ncccn2)sc1C, which “Percent Effect” value is on record?
The value was -26.63%.

How did the “Percent Effect” value turn out when COc1ccc(CN2C[C@H](OCC3CCOCC3)[C@H]3COC[C@H]32)cc1.O=C(O)C(F)(F)F was run?
The value was 2.727%.

With Fc1cnc(N2CCC3(COCc4cnc(NCC5CC5)nc43)C2)nc1 (configuration not stated) as the molecule, how does the “Percent Effect” value read?
Its value is 3.153%.

For O=C(O)c1cccc(C2CCCN(S(=O)(=O)C3CC3)C2)c1 (configuration not stated), which “Percent Effect” value is on record?
Its value is 5.769%.

CC1CCN(C(=O)[C@H]2C[C@@H]3CCN(CC4CCOCC4)C[C@@H]3O2)CC1.O=C(O)C(F)(F)F was tested. Which “Percent Effect” value did it give?
Its value is -3.152%.

Which “Percent Effect” value does the source give for c1cc(CN2CCCC3(CCN(CC4CCCO4)CC3)C2)n[nH]1 (configuration not stated) here?
The value was 86.72%.

CC(C)N(Cc1c[nH]nc1-c1ccc2c(c1)OCO2)Cc1nccn1C was tested. Which “Percent Effect” value did it give?
The value was -1.902%.

With CCN1CC(CN(C)Cc2nc(-c3ccc(C)o3)oc2C)CC1=O (configuration not stated) as the molecule, how does the “Percent Effect” value read?
Its value is 106.5%.

For O=C(NCCNC(=O)C1CCCCC1)NCCn1cccc1, which “Percent Effect” value is on record?
Its value is 0.3641%.

CN(C)CCN1CCCC12CCN(C(=O)c1cccn1C)CC2.O=C(O)C(F)(F)F.O=C(O)C(F)(F)F was tested. Which “Percent Effect” value did it give?
The value was -18.28%.

For c1cncc(-c2ccnn2CN2CCOCC2)c1, which “Percent Effect” value is on record?
The value was -10.55%.

For COc1ccc(C(=O)N(C)Cc2cc(C)on2)c(F)c1, which “Percent Effect” value is on record?
Its value is 9.615%.

Which “Percent Effect” value does the source give for CSCCC(=O)N1CCC(c2nccn2Cc2cscn2)CC1 here?
The value was -27.24%.

For Cc1cc(Cn2cncc(Br)c2=O)on1, which “Percent Effect” value is on record?
The value was 0.4664%.

For Cc1nn(C)c(N(C)C)c1CNCc1cccnc1N(C)C, which “Percent Effect” value is on record?
Its value is 64.69%.

For Cc1ccc(C(C)NC(=O)N2CCN(C(=O)CC(F)(F)F)CC2)o1 (configuration not stated), which “Percent Effect” value is on record?
Its value is -14.24%.

With c1cc2nc(C3CCNCC3)nn2cc1NC1CCC1 as the molecule, how does the “Percent Effect” value read?
Its value is 109.6%.

CCc1nc(CN2CCN(C(=O)CCc3ccccc3)CC2)cs1 was tested. Which “Percent Effect” value did it give?
Its value is 19.11%.

O=C1CC2(CCCCC2)CC(=O)N1CC(O)COCc1ccc(Cl)cc1 (configuration not stated) was tested. Which “Percent Effect” value did it give?
Its value is -11.1%.

With COc1ccc(C(C(=O)O)N2CCN(C3CCCCC3)CC2)cc1OC (configuration not stated) as the molecule, how does the “Percent Effect” value read?
Its value is -12.55%.

How did the “Percent Effect” value turn out when Cc1ncnc2c1CCN(CC(=O)N(C)C)CC2.O=C(O)C(F)(F)F was run?
Its value is 112%.

Which “Percent Effect” value does the source give for CCOCCCNC(=O)C1(C)CCC(=O)N1Cc1ccccc1F (configuration not stated) here?
Its value is 119.7%.

N#Cc1c(N)nc2c(c1-c1cnc(N3CCCC3)nc1)COCC2 was tested. Which “Percent Effect” value did it give?
Its value is 84.51%.

N#Cc1ccc(C(=O)N2CCC(Oc3ccc(C#N)cn3)CC2)cc1 was tested. Which “Percent Effect” value did it give?
Its value is -11.6%.

For N#Cc1cccnc1N1CCC(c2nc(C(F)(F)F)c[nH]2)CC1, which “Percent Effect” value is on record?
The value was -10.33%.

With CN(C)C(=O)CCS(=O)(=O)Cc1cc(Cl)c2c(c1)OCO2 as the molecule, how does the “Percent Effect” value read?
Its value is 106.6%.

For CCc1nnc2n1CCN(Cc1ccc(C(=O)N3CCCC3)cc1)C2, which “Percent Effect” value is on record?
Its value is 0.2623%.

Which “Percent Effect” value does the source give for CCN(Cc1nc(COC)no1)Cc1cccnc1NC(=O)C(C)(C)C here?
Its value is -4.491%.

With O=C(O)C(F)(F)F.O=C(c1cccc(F)c1)N1CCC2(CC1)CC(N1CCOCC1)C2 as the molecule, how does the “Percent Effect” value read?
Its value is 110.5%.

N#Cc1ccc(N2CCCC3(CCN(c4cncnc4)C3=O)C2)nc1.O=C(O)C(F)(F)F (configuration not stated) was tested. Which “Percent Effect” value did it give?
The value was 104%.

For COC(=O)c1cccn1C1CCN(C(=O)c2ccc(C)[nH]c2=O)CC1, which “Percent Effect” value is on record?
The value was 102.8%.

For CN1CCN(c2ncnc3c2CCN(Cc2nccn2C)CC3)CC1, which “Percent Effect” value is on record?
The value was -1.995%.

How did the “Percent Effect” value turn out when CN(C)c1cc2c(nn1)CCN(C(=O)c1cc3c(s1)CCCC3)C2 was run?
Its value is 1.352%.

How did the “Percent Effect” value turn out when CCCc1cc(C(=O)NCCn2nc3ccccn3c2=O)[nH]n1 was run?
The value was 0.6756%.
